From PubChem BioAssay AID1159580 (chemical genetic matrix, 2015)
“And” between values parts separate entries of the source, which are not always exact repeats. Equal values may be shown once. Hit rate of the full screen: of about 5,500 compounds, about 2,000 (36%) were called active. Inconclusive results (about 18%) are left out. Cut-off read from the data, not from the text of the source: active = normalized growth mostly below about 0.91 (no sharp cut-off); inconclusive = no clear call, values can overlap the other calls; inactive = mostly above about 0.92. The list shows a part of the results.

Assay: chemical genetic growth profiling, strain panel (AID 1159580);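 note: tested at 20 µM; growth read once vehicle control cultures reached saturation at 30 °C; 1 = growth at the plate median or of vehicle wells; lower values mean less growth of the strain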
Conditions: S. cerevisiae deletion strains, growth OD

Measured: normalized growth

NC(Cc1ccc(Cl)cc1)C(=O)O (stereo not drawn)
inactive: locus YAL013W, strain DEP1, active compounds read low 1 | locus YAL021C, strain ccr4, active compounds read low 0.989 | locus YAL026C, strain drs2, active compounds read low 1.01 | locus YAL030W, strain snc1, active compounds read low 0.993 | locus YAL040C, strain CLN3, active compounds read low 1 | locus YBL061C, strain skt5, active compounds read low 0.999 | locus YBR009C, strain hhf1, active compounds read low 0.993 | locus YBR021W, strain FUR4, active compounds read low 1.01 | locus YBR023C, strain chs3, active compounds read low 0.991 | locus YBR171W, strain sec66, active compounds read low 1.01 | locus YBR229C, strain ROT2, active compounds read low 0.96 | locus YBR231C, strain swc5, active compounds read low 0.997 | locus YBR279W, strain paf1, active compounds read low 0.988 | locus YCL011C, strain gbp2, active compounds read low 1 | locus YCL016C, strain dcc1, active compounds read low 0.989 | locus YCL029C, strain bik1, active compounds read low 0.994 | locus YCL061C, strain MRC1, active compounds read low 1.01 | locus YCL069W, strain vba3, active compounds read low 1 | locus YCR088W, strain abp1, active compounds read low 0.999 | locus YDL005C, strain med2, active compounds read low 0.989 | locus YDL035C, strain GPR1, active compounds read low 0.999 | locus YDL040C, strain nat1, active compounds read low 0.996 | locus YDL074C, strain BRE1, active compounds read low 0.997 | locus YDL101C, strain DUN1, active compounds read low 0.983 | locus YDL134C, strain PPH21, active compounds read low 0.952 | locus YDL185W, strain tfp1, active compounds read low 0.986 | locus YDL192W, strain arf1, active compounds read low 1 | locus YDR001C, strain nth1, active compounds read low 1.01 | locus YDR069C, strain doa4, active compounds read low 0.988 | locus YDR101C, strain arx1, active compounds read low 1.01 | locus YDR137W, strain rgp1, active compounds read low 0.998 | locus YDR150W, strain NUM1, active compounds read low 0.974 | locus YDR159W, strain sac3, active compounds read low 0.976 | locus YDR162C, strain NBP2, active compounds read low 1.01 | locus YDR195W, strain ref2 0.971 | locus YDR297W, strain sur2, active compounds read low 0.992 | locus YDR318W, strain mcm21, active compounds read low 0.987 | locus YDR334W, strain swr1, active compounds read low 1.02 | locus YDR335W, strain msn5, active compounds read low 1 | locus YDR388W, active compounds read low 0.996 | locus YDR392W, strain spt3, active compounds read low 0.936 | locus YDR502C, strain sam2, active compounds read low 1 | locus YEL003W, strain gim4, active compounds read low 1 | locus YEL037C, strain rad23, active compounds read low 1.02 | locus YEL061C, strain CIN8 (second series), active compounds read low 1.01 | locus YEL061C, strain CIN8, active compounds read low 0.99 | locus YER015W, strain faa2, active compounds read low 1 | locus YER016W, strain bim1, active compounds read low 0.992 | locus YER110C, active compounds read low 0.982 | locus YER111C, strain swi4, active compounds read low 1.01 | locus YER155C, strain BEM2 (second series), active compounds read low 0.975 | locus YER155C, strain BEM2, active compounds read low 1.01 | locus YER167W, strain BCK2, active compounds read low 0.999 | locus YFR010W, strain ubp6, active compounds read low 1.03 | locus YGL078C, strain dbp3, active compounds read low 0.988 | locus YGL086W, strain mad1, active compounds read low 1.01 | locus YGL167C, strain pmr1, active compounds read low 0.997 | locus YGL173C, strain kem1, active compounds read low 1 | locus YGL227W, strain vid30, active compounds read low 0.999 | locus YGL240W, strain doc1, active compounds read low 0.972 | locus YGL248W, strain PDE1, active compounds read low 0.987 | locus YGL253W, strain hxk2, active compounds read low 1.01 | locus YGR078C, strain PAC10, active compounds read low 0.991 and 1 | locus YGR135W, strain pre9, active compounds read low 1 | locus YGR229C, strain SMI1, active compounds read low 0.993 | locus YGR252W, strain gcn5, active compounds read low 0.989 | locus YHR013C, strain ard1, active compounds read low 0.994 | locus YHR027C, strain rpn1, active compounds read low 0.992 | locus YHR030C, strain SLT2, active compounds read low 0.986 and 0.959 | locus YHR079C, strain IRE1 (second series), active compounds read low 0.991 | locus YHR079C, strain IRE1, active compounds read low 0.986 | locus YHR094C, strain hxt1, active compounds read low 0.994 | locus YHR129C, strain ARP1, active compounds read low 0.985 | locus YHR142W, strain chs7, active compounds read low 1.03 | locus YHR200W, strain rpn10, active compounds read low 1 | locus YIL066C, strain RNR3, active compounds read low 0.982 | locus YIL073C, strain SPO22, active compounds read low 1.02 | locus YIL125W, strain kgd1, active compounds read low 0.998 | locus YIR030C, strain dcg1, active compounds read low 1 | locus YJL092W, strain hpr5, active compounds read low 1.01 | locus YJL095W, strain BCK1 (second series), active compounds read low 0.99 | locus YJL095W, strain BCK1, active compounds read low 1.02 and 0.993 | locus YJL115W, strain asf1, active compounds read low 0.994 | locus YJL129C, strain trk1, active compounds read low 1.02 | locus YJL134W, strain LCB3, active compounds read low 0.99 | locus YJL154C, strain vps35, active compounds read low 1.01 | locus YJL164C, strain tpk1, active compounds read low 0.992 | locus YJL166W, strain qcr8, active compounds read low 0.991 | locus YJL168C, strain set2, active compounds read low 0.994 | locus YJL187C, strain SWE1 (second series), active compounds read low 0.975 | locus YJL187C, strain SWE1, active compounds read low 0.993 | locus YJR043C, strain POL32, active compounds read low 1.01 | locus YJR066W, strain TOR1, active compounds read low 0.902
